According to PubChem BioAssay AID1159580 (chemical genetic matrix, 2015):
The campaign covered roughly 5,500 compounds. About 2,000 (36%) were called active. About 18% were inconclusive and are not listed. Cut-off read from the data, not from the text of the source: active = normalized growth mostly below about 0.91 (no sharp cut-off); inconclusive = no clear call, values can overlap the other calls; inactive = mostly above about 0.92. The list shows a part of the results.

Assay: chemical genetic growth profiling, strain panel (AID 1159580);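 note: tested at 20 µM; growth read once vehicle control cultures reached saturation at 30 °C; 1 = growth at the plate median or of vehicle wells; lower values mean less growth of the strain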
Conditions: S. cerevisiae deletion strains, growth OD

Measured: normalized growth

O=C1NC2CC2N1C(=O)OCc1ccccc1 (stereo not given)
inactive: locus YAL013W, strain DEP1, hits give low values 1 | locus YBR229C, strain ROT2, hits give low values 1 | locus YDL101C, strain DUN1, hits give low values 1.01 | locus YDR150W, strain NUM1, hits give low values 1.02 | locus YEL061C, strain CIN8, hits give low values 0.956 | locus YGR078C, strain PAC10, hits give low values 1.01 | locus YHR030C, strain SLT2, hits give low values 1.06 | locus YHR087W, strain rtc3, hits give low values 0.969 | locus YJL187C, strain SWE1, hits give low values 0.991 | locus YJR043C, strain POL32, hits give low values 0.993 | locus YJR075W, strain HOC1, hits give low values 1.01 | locus YLR039C, strain RIC1, hits give low values 0.99 | locus YLR058C, strain SHM2 (second series), hits give low values 0.995 | locus YLR085C, strain ARP6, hits give low values 0.978 | locus YLR262C, strain YPT6, hits give low values 1.02 | locus YML094W, strain GIM5, hits give low values 0.992 | locus YMR219W, strain ESC1, hits give low values 1 | locus YMR263W, strain SAP30, hits give low values 0.978 | locus YNL153C, strain GIM3, hits give low values 1.01 | locus YNL298W, strain CLA4 (second series), hits give low values 0.954 | locus YNL322C, strain KRE1, hits give low values 1 | locus YNR030W, strain Alg12, hits give low values 0.988 | locus YPL055C, strain LGE1, hits give low values 0.99 | locus YPL241C, strain CIN2, hits give low values 1.01 | locus YPR135W, strain CTF4, hits give low values 1.03
